# Screening data deposited in PubChem by Broad Institute.
# HSF1 activator = HSF-1 activators, primary screen, NIH3T3-HGL cells, MG132 stress, luminescence, single point. AID 504408, 2011. 300,000 tested, 1.7% active. NIH3T3-HGL HSF-1 luciferase reporter, 8 h; 100% = twice DMSO control signal. activation, % at 9 µM;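 active means mean replicate activation of at least 50% with a set share of replicates each reaching 50%; inconclusive means only one of those two conditions met; inactive means mean below 50% and too few replicates reaching it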;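 further: 0% = median of the neutral control wells and 100% = twice that signal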
# HSF1 inhib = HSF1 inhibitors in luciferase reporter cells, primary screen, cell-based, NIH3T3, luminescence. NIH3T3-HGL HSE-luciferase, MG132-induced, luminescence 8 h; stronger effect = lower value. activity change, negative = inhibition, % at 7.5 µM (by protocol). 300,000 tested, 0.77% active. AID 2098, 2009;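 active means more than half of replicate wells show activity change below -50%, luminescence cut by over half; inconclusive means some wells, but at most half, below -50%; inactive means no replicate well below -50%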;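 further: luciferase reports HSF-1 transcriptional activity via heat shock element; 0% = median of DMSO wells and -100% = zero luminescence signal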
# esBAF inh = Bmi1 luciferase reporter increase in mESCs, primary screen, esBAF inhibitor project, mouse ES cells, Bmi1 luciferase knock-in, single point | 350,000 tested, 2% active | AID 602393, 2012 | 24 h; 100% = twice the neutral-well signal | reporter increase, % at 12.5 µM; in the data active means activation above about 40%; inconclusive means no clear call, values can overlap the other calls;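 further: 0% = median of the plate's neutral control wells and 100% = double that signal; a rise in the Bmi1 reporter signal indicates esBAF inhibition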
# Vif imaging = HIV Vif self-association inhibitors, primary screen, imaging, HEK293T, single point; 340,000 tested, 0.35% active; HEK293T cells, Vif self-association by quenched fluorescence, 24 h; inhibition, % at 7.49 µM; in the data active means inhibition above about 50%, passing the limit was not always enough; inconclusive means no clear call, values can overlap the other calls; inactive means below about 31%
# An asterisk follows results filed as active; ? = inconclusive; · = not tested or not shown. Hits are enriched below; roughly 3.4% of the tested compounds scored in any of these assays.
SMILES,HSF1 activator,HSF1 inhib,esBAF inh,Vif imaging
O=C(NCC1CCCCC1)[C@H]1[C@H](CO)[C@H]2Cn3c(ccc(-c4ccccc4F)c3=O)[C@@H]1N2,·,·,5,·
Cc1ccc(Cl)cc1N1CCN(C2CCCCC2NS(=O)(=O)c2ccccc2)CC1 (configuration not stated),76*,43,-13,14
O=C(NCc1ccc(Cl)cc1)C(=O)c1cn(CC(=O)N2CCOCC2)c2ccccc12,22,13,12,-5
C[C@@H]1CN([C@@H](C)CO)C(=O)c2cc(N(C)C)ccc2O[C@@H](C)CCCCO[C@@H]1CN(C)S(=O)(=O)c1cn(C)cn1,·,·,-6,·
CCCN1CCC(=O)N([C@H](CSc2ccc(C)cc2)CC(C)C)CC1,-56,-42,46*,-2
O=C(Nc1ccccc1Cl)c1ccc(Cl)cc1Cl,21,16,9,3
O=C(Nc1ccc(S(=O)(=O)N2CCCC2)cc1)c1ccc([N+](=O)[O-])o1,·,·,-2,7
O=C(Nc1ccc(Cl)cc1C(F)(F)F)c1ccccc1Cl,·,·,·,1
O=C(CC(SCc1ccco1)c1ccc(O)cc1)c1cccs1 (configuration not stated),22,14,71*,·
O=C(Nc1nc2ccccc2s1)c1cnccn1,22,7,-20,2
COc1ccc(C(=O)/C=C/Nc2ccc(C)cn2)cc1OC,44,26,60*,?
Cc1ccc(OCCn2cc(/C=C/C(=O)O)c3ccccc32)cc1,0,0,-1,-19
C[C@H](CO)N1C[C@H](C)[C@H](CN(C)Cc2ccc(C(=O)O)cc2)Oc2c(NS(=O)(=O)c3ccc(Cl)cc3)cccc2C1=O,·,·,-11,·
C[C@H](CO)N1C[C@H](C)[C@@H](CN(C)C(=O)Cc2ccccn2)Oc2ncc(-c3ccccc3)cc2C1=O,·,·,-1,·
COc1ccc(C)cc1-n1nnnc1SCc1nc2ccccc2s1,9,1,57*,-12
CCOC(=O)C1C(=O)OC(C)(C)C1C(C)C(=O)c1ccc(C)cc1 (configuration not stated),-59,-52*,-3,36
Cc1noc(C)c1NC(=O)N(C)C[C@@H]1Oc2ccc(NS(=O)(=O)c3c(C)noc3C)cc2CC(=O)N([C@@H](C)CO)C[C@H]1C,·,·,-1,·
C[C@@H]1CN([C@@H](C)CO)C(=O)c2cc(/C=C/c3ccccc3)cnc2O[C@@H]1CN(C)C(=O)c1ccc(F)cc1,·,·,4,·
CC(C(=O)NC1CC(C)(C)NC(C)(C)C1)c1ccc([N+](=O)[O-])cc1 (configuration not stated),-62,-59*,·,2
O=C(Nc1ccc(OCC(F)(F)C(F)F)c(C(F)(F)F)c1)c1ccccc1O,66*,38,·,-36
CCN(C[C@@H]1[C@@H](c2ccc(-c3ccccc3)cc2)[C@H](CO)N1C(C)=O)C(C)=O,·,·,-3,·
Cc1ccc(N2C(=O)c3ccccc3NC2(C(=O)O)c2ccccc2)cc1Cl (configuration not stated),24,26,60*,-9
C=CCSc1nc2ccccc2n1C(=O)/C=C/c1ccc(OC)c(OC)c1,71*,44,5,24
COc1cccc(N=CC2=C(O)CCCC2=O)c1,21,8,·,8
C=CCNc1sc(C(=O)c2ccc(Br)s2)c(N)c1C#N,10,0,-3,111*
SMILES,HSF1 activator,HSF1 inhib,esBAF inh,Vif imaging
Cc1nnc(NC(=O)C2COc3ccccc3O2)s1 (configuration not stated),21,4,46*,-1
CN1c2ccc(-c3cccc(F)c3)cc2[C@H]2[C@H](CCN2C(=O)c2ccncc2)[C@H]1CO,·,·,-11,·
O=C1CCN(Cc2ccc(O)cc2)CCN1[C@H](CO)Cc1ccccc1,2,-4,2,54*
Cc1oc2cc3c(C(=O)N4CCCCC4)c(C)oc3cc2c1C(=O)N1CCCCC1,-52,-41,149*,-1
C=CCNc1nc(-c2cc3ccccc3o2)cs1,22,-2,·,6
COc1cccc(-c2cnc3c(NC=O)cc(-c4cccc(NC(C)=O)c4)cn23)c1,·,·,16,-7
c1cc(CNc2ccc3c(c2)OCCO3)ccn1,-80,-78*,-22,·
Cc1ccc(NC(=O)N2CCCC2C(=O)NCC2CCCCC2)cc1 (configuration not stated),-92,-89*,-8,3
C[C@H](CO)N1C[C@H](C)[C@H](CN(C)C(=O)Cc2ccccc2)OCCCC[C@H](C)Oc2ccc(NC(=O)Nc3ccc4c(c3)OCO4)cc2C1=O,·,·,5,·
O=C(NCC1CCCCC1)[C@@H]1[C@@H](CO)[C@@H]2Cn3c(cccc3=O)[C@H]1N2C(=O)c1ccncc1,·,·,3,·
CCNC(=S)Nc1ccc2ncoc2c1,9,-3,-2,7
Cc1ccc(NC(=O)/C=C/c2cccs2)c([N+](=O)[O-])c1,63*,36,11,17
COc1cccc(-n2cc3c(=O)n(C)c(=O)n(C)c3c2)c1,44,33,48*,-6
C/C=C/c1ccc([C@@H]2[C@H](CO)N(C(=O)COC)[C@H]2CNC(=O)CC)cc1,·,·,5,·
Cc1ccc(/C=C(\C#N)C(=O)Nc2ccccn2)o1,60*,37,63*,6
Cc1ccc(CNC(=O)C2CCC(=O)N(CCc3ccc(Cl)cc3)C2)s1 (configuration not stated),-7,-1,-3,10
C[C@@H](NC(=O)C[C@H]1CC[C@@H](NC(=O)c2cccnc2)[C@H](CO)O1)c1ccccc1,·,·,-4,·
CC(C)NC(=O)N(C)C[C@@H]1Oc2ccc(NS(=O)(=O)c3ccccc3)cc2CC(=O)N([C@@H](C)CO)C[C@@H]1C,·,·,4,·
O=C(C[C@H]1CC[C@@H](NC(=O)Nc2cc(F)ccc2F)[C@@H](CO)O1)Nc1ccc(-c2ccccc2)cc1,·,·,7,·
COc1ccc2cc(Br)ccc2c1CC(=O)N(C)C,11,0,2,-9
Cc1cc(NCCN2CCOCC2)n2ncc(-c3ccccc3)c2n1,6,-9,25,-9
O=C(COC(=O)/C=C/C(=O)OCC(=O)Nc1ccccc1F)Nc1ccccc1F,66*,53,·,79*
Cc1ccc(S(=O)(=O)Nc2cccc3c2O[C@@H](CN(C)C(=O)Nc2ccc4c(c2)OCO4)[C@@H](C)CN([C@@H](C)CO)C3=O)cc1,·,·,73*,·
CCOC(=O)/C(=C/c1ccc(OC(F)F)cc1)C1=Nn2c(nnc2-c2ccc(Cl)cc2)SC1,·,·,-81,-14
